Inconclusive results are not listed. Entries that show only a call come without a potency. A number with no mark means an inactive call. Active and inactive are the calls of the source. Calls follow the shape of the dose curve; as a rule, active = well fitted curve in the direction sought with a large enough effect in the repeat runs; inconclusive = weak or mixed curves; inactive = no such curve, though single readings can be large; an effect the other way counts as inactive or inconclusive.
Key:
[1] = A CellTox Green Cytotoxicity Assay to monitor cytotoxicity in HEK293 cells - 40 hour (AID 1224871); also: nearly all actives have a fitted effect of over 45% in size
Summary of the method: (§1)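 Seeding of HEK293 cells together with cytotoxicity dye preceded a 5 h incubation at 37 C/5% CO2. Test compounds in DMSO were then added and fluorescence monitored across 40 h.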

[2] = qHTS RealTime-Glo MT Cell Viability Assay in HepG2 cells - 8 hour (AID 1224873); also: nearly all actives have a fitted effect of over 55% in size
Summary of the method: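 Real-time viability: cells seeded at 600 per well together with NanoLuc and cell-permeant prosubstrate, compounds added after 5 h incubation. Luminescence tracked at 0, 8, 16, 24, 32 and 40 h of exposure.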

[3] = qHTS RealTime-Glo MT Cell Viability Assay in HEK293 cells - 40 hour (AID 1224874); conditions: RealTime-Glo luminescence; max response: active compounds read low; also: nearly all actives have a fitted effect of over 50% in size; also: potency is read from the fitted curve at half-maximal effect
Summary of the method: (§2)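 Tox21 screen in HEK293 using RealTime-Glo MT chemistry, with cells and reagent co-dispensed. Luminescence proportional to viable cell number was captured at intervals during 40 h compound exposure at 37 C.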

[4] = A CellTox Green Cytotoxicity Assay to monitor cytotoxicity in HEK293 cells - 24 hour (AID 1224875); also: series mostly up to about 77 µM; nearly all actives have a fitted effect of over 45% in size
Summary of the method: as §1

[5] = A CellTox Green Cytotoxicity Assay to monitor cytotoxicity in HepG2 cells - 16 hour (AID 1224876); also: nearly all actives have a fitted effect of over 45% in size; also: potency is read from the fitted curve at half-maximal effect
Summary of the method: (§3)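 Nonlytic assay: viable cells exclude the dye, so fluorescence scales with cell death. HepG2 at 600 cells/well, compounds added after 5 h, signal read across 40 h.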

[6] = qHTS RealTime-Glo MT Cell Viability Assay in HepG2 cells - 32 hour (AID 1224877); also: nearly all actives have a fitted effect of over 55% in size; also: potency is read from the fitted curve at half-maximal effect
Summary of the method: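 qHTS, HepG2, 600 cells/well, RealTime-Glo (NanoLuc + prosubstrate) added with cells; 5 h preincubation; DMSO compound addition; 37 C; luminescence at 0/8/16/24/32/40 h.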

[7] = A CellTox Green Cytotoxicity Assay to monitor cytotoxicity in HepG2 cells - 24 hour (AID 1224878); also: nearly all actives have a fitted effect of over 45% in size; also: potency is read from the fitted curve at half-maximal effect
Summary of the method: as §3

[8] = A CellTox Green Cytotoxicity Assay to monitor cytotoxicity in HepG2 cells - 40 hour (AID 1224879); also: nearly all actives have a fitted effect of over 40% in size; also: potency is read from the fitted curve at half-maximal effect
Summary of the method: as §3

[9] = qHTS RealTime-Glo MT Cell Viability Assay in HEK293 cells - 0 hour (AID 1224880)
Summary of the method: as §2

[10] = qHTS RealTime-Glo MT Cell Viability Assay in HEK293 cells - 16 hour (AID 1224872); also: nearly all actives have a fitted effect of over 50% in size; also: potency is read from the fitted curve at half-maximal effect
Summary of the method: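 Assay medium contained NanoLuc luciferase plus cell-permeant prosubstrate, added with HEK293 cells at 600 cells/well. After 5 h at 37 C/5% CO2 compounds were added; plates stayed at 37 C for 40 h with serial luminescence reads.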

| Compound | Potency [1] | Potency [2] | max response [3] [%] | Potency [4] | Potency [5] | Potency [6] | Potency [7] | Potency [8] | outcome [9] | Potency [10] | Potency [3] |
| --- | --- | --- | --- | --- | --- | --- | --- | --- | --- | --- | --- |
| C=C(C)[C@@H]1CC=C(C=O)CC1 | inactive | inactive | -6.37 | inactive | inactive | inactive | inactive | inactive | inactive | – | – |
| CCCCCCI | inactive | inactive | -0.352 | inactive | inactive | 34.7 µM (active) | inactive | inactive | inactive | – | – |
| O=C(O)c1ccc2[nH]cc(CCCCN3CC=C(c4ccccc4)CC3)c2c1 | inactive | inactive | -1.51 | inactive | inactive | inactive | inactive | inactive | inactive | – | – |
| CCN(Cc1ccc(Cl)nc1)/C(=C/[N+](=O)[O-])NC | inactive | inactive | 2.66 | inactive | – | inactive | inactive | inactive | inactive | – | – |
| NC(=O)c1cc([N+](=O)[O-])cc([N+](=O)[O-])c1 | inactive | inactive | 4.2 | – | inactive | inactive | inactive | inactive | inactive | – | – |
| COC(=O)C1=CCCN(C)C1 | inactive | inactive | 3.81 | inactive | – | inactive | inactive | inactive | inactive | – | – |
| COc1cc(OC)nc(NC(=O)NS(=O)(=O)c2ncccc2C(=O)N(C)C)n1 | inactive | inactive | 7.6 | inactive | inactive | inactive | inactive | inactive | inactive | – | – |
| N#Cc1c(Cl)cccc1Cl | inactive | inactive | 18.9 | inactive | inactive | inactive | inactive | inactive | inactive | – | – |
| COC(=O)c1ccccc1S(=O)(=O)NC(=O)Nc1nc(C)cc(C)n1 | inactive | inactive | 7.64 | inactive | inactive | inactive | inactive | inactive | inactive | – | – |
| Nc1cc(Cl)ccc1O | inactive | inactive | -11.2 | inactive | – | – | inactive | inactive | inactive | – | – |
| O=C(CCCN1CCC(n2c(=O)[nH]c3ccccc32)CC1)c1ccc(F)cc1 | inactive | inactive | -27.9 | inactive | – | inactive | inactive | inactive | inactive | – | – |
| CNC(=O)N(C)c1nc2ccccc2s1 | inactive | inactive | -18.7 | inactive | inactive | inactive | inactive | inactive | inactive | – | – |
| O=C(N[C@H]1CN2CCC1CC2)c1cc2ccoc2cn1 | inactive | inactive | 8.57 | – | inactive | inactive | – | – | inactive | – | – |
| c1cc2c(c(N3CCNCC3)c1)OCCO2 | inactive | inactive | -2.14 | inactive | inactive | inactive | inactive | inactive | inactive | – | – |
| CCOC(=O)/C=C(C)/C=C/C[C@@H](C)CCCC(C)C | inactive | inactive | 8.55 | inactive | inactive | inactive | inactive | inactive | inactive | – | – |
| CCCCOC(=O)[C@@H](C)Oc1ccc(Oc2ccc(C#N)cc2F)cc1 | inactive | – | – | – | inactive | inactive | inactive | inactive | inactive | 13.7 µM (active) | 38.7 µM (active) |
| COP(=S)(OC)Oc1ccc(S(N)(=O)=O)cc1 | inactive | – | -1.36 | inactive | inactive | inactive | inactive | inactive | inactive | inactive | – |
| CCOP(=O)(N=C1SCCS1)OCC | inactive | inactive | – | inactive | inactive | inactive | inactive | inactive | inactive | – | – |
| CCN(CC)C(C)C(=O)c1ccccc1 (centres undefined) | inactive | inactive | – | inactive | inactive | inactive | inactive | inactive | inactive | – | – |
| C#C[C@]1(O)C=C[C@H]2[C@@H]3CCC4=CC(=O)CC[C@@H]4[C@H]3CC[C@@]21CC | inactive | inactive | – | inactive | inactive | inactive | inactive | inactive | inactive | – | – |
| Nc1ccccc1Cl | inactive | inactive | – | inactive | inactive | inactive | inactive | inactive | inactive | – | – |
| C=CCC1=C(C)[C@@H](OC(=O)[C@@H]2[C@@H](C=C(C)C)C2(C)C)CC1=O | – | inactive | – | – | inactive | inactive | 49 µM (active) | 49 µM (active) | inactive | 11 µM (active) | 21.9 µM (active) |
| CC1COC2(c3ccccc3Cl)c3cc(Cl)ccc3NC(=O)CN12 (centres undefined) | inactive | inactive | – | inactive | inactive | inactive | inactive | – | inactive | – | – |
| c1coc(-c2nc3ccccc3[nH]2)c1 | inactive | inactive | – | inactive | – | inactive | inactive | inactive | inactive | – | – |
| CCOP(=S)(Oc1cnc(C(C)(C)C)nc1)OC(C)C (centres undefined) | – | inactive | -10.5 | inactive | inactive | inactive | inactive | inactive | inactive | – | – |
| CC1CCCCC1NC(=O)Nc1ccccc1 (centres undefined) | inactive | inactive | – | inactive | inactive | inactive | inactive | inactive | inactive | – | – |
| [As]#[In] | inactive | inactive | – | inactive | inactive | inactive | – | – | inactive | – | – |
| CCc1cc2c(s1)-n1c(C)nnc1CN=C2c1ccccc1Cl | – | inactive | -28.6 | – | inactive | inactive | inactive | inactive | inactive | inactive | – |

| Compound | Potency [1] | Potency [2] | max response [3] [%] | Potency [4] | Potency [5] | Potency [6] | Potency [7] | Potency [8] | outcome [9] | Potency [10] | Potency [3] |
| --- | --- | --- | --- | --- | --- | --- | --- | --- | --- | --- | --- |
| CC1CCC(=O)O1 (centres undefined) | inactive | inactive | – | – | inactive | inactive | inactive | inactive | inactive | – | – |
| O=[N+]([O-])c1cccc2c([N+](=O)[O-])cccc12 | inactive | inactive | – | inactive | – | inactive | inactive | – | – | – | – |
| CC1(C(=O)Nc2ccc(O)c(Cl)c2Cl)CCCCC1 | – | inactive | – | – | – | inactive | – | – | inactive | – | – |
| CN1C(=S)CN=C(c2ccccc2)c2cc(Cl)ccc21 | – | inactive | – | inactive | inactive | – | inactive | inactive | inactive | inactive | – |
| CC(C)(C)OC(=O)c1ncn2c1[C@@H]1CCCN1C(=O)c1c(Br)cccc1-2 | inactive | inactive | – | inactive | inactive | – | inactive | inactive | inactive | – | – |
| CCSC(=O)N(CC)C1CCCCC1 | – | inactive | – | inactive | inactive | – | inactive | inactive | inactive | inactive | – |
| CCC(Cl)[N+](=O)[O-] (centres undefined) | inactive | inactive | 4.31 | – | – | inactive | inactive | inactive | inactive | – | – |
| Fc1ccc(C2(Cn3cncn3)OC2c2ccccc2Cl)cc1 (centres undefined) | – | inactive | – | inactive | – | inactive | – | – | inactive | – | 27.5 µM (active) |
| CC(C1CC1)C(O)(Cn1cncn1)c1ccc(Cl)cc1 (centres undefined) | inactive | inactive | – | inactive | – | inactive | inactive | inactive | inactive | – | – |
| Oc1c(Cl)cccc1Cl | inactive | inactive | – | inactive | inactive | inactive | inactive | inactive | inactive | – | – |
| Cc1ccccc1CO[C@@H]1C[C@@]2(C(C)C)CC[C@]1(C)O2 | – | inactive | -15.4 | – | – | inactive | inactive | inactive | inactive | inactive | – |
| O=C(Cc1ccccc1)OCc1ccccc1 | – | inactive | -18.6 | inactive | inactive | inactive | inactive | inactive | inactive | – | – |
| CC1(C)C(=O)NC(=O)NC1=O | – | inactive | – | – | inactive | inactive | inactive | inactive | inactive | inactive | – |
| COc1ccc2c(c1OC)CN1CCc3cc4c(cc3C1C2)OCO4 (centres undefined) | inactive | inactive | – | inactive | – | inactive | inactive | inactive | inactive | – | – |
| CN1CCC(O)(c2ccc(F)cc2)C(C(=O)c2ccc(F)cc2)C1 (centres undefined) | – | inactive | -17.3 | inactive | – | – | – | – | inactive | inactive | – |
| CC(C)(C)NCC(O)c1cc(Cl)c(N)c(Cl)c1 (centres undefined) | inactive | inactive | – | inactive | inactive | – | inactive | inactive | inactive | – | – |
| CC1=NNC(=O)N(/N=C/c2cccnc2)C1 | inactive | inactive | – | inactive | inactive | inactive | inactive | inactive | inactive | – | – |
| CCCCc1c(C)nc(NCC)[nH]c1=O | inactive | inactive | – | – | inactive | – | – | – | inactive | – | – |
| NC1=NC(=O)C(c2ccccc2)O1 (centres undefined) | inactive | inactive | – | inactive | inactive | inactive | inactive | inactive | inactive | – | – |
| Cc1cc(C)nc(Nc2ccccc2)n1 | inactive | inactive | – | inactive | inactive | inactive | inactive | inactive | inactive | – | – |
| OC(c1ccc(F)cc1)(c1cncnc1)c1ccccc1Cl (centres undefined) | – | inactive | -29.2 | – | – | – | inactive | inactive | inactive | inactive | – |
| [Cl][Sn]([Cl])([Cl])[Cl] | – | inactive | – | – | inactive | inactive | inactive | inactive | inactive | inactive | – |
| CCCCc1ccc(O)cc1 | – | inactive | – | inactive | 21.8 µM (active) | inactive | 21.8 µM (active) | 21.8 µM (active) | inactive | – | 15.5 µM (active) |
| COC(C)(C)C | – | inactive | 6.3 | inactive | inactive | inactive | inactive | inactive | inactive | inactive | – |
| CC1=C(C(=O)Nc2ccccc2)S(=O)(=O)CCO1 | – | inactive | – | inactive | inactive | inactive | inactive | inactive | – | – | – |
| CC(COc1ccc(Oc2ccccc2)cc1)Oc1ccccn1 (centres undefined) | inactive | inactive | – | inactive | inactive | – | inactive | inactive | inactive | – | – |
| CSc1nc(N=[N+]=[N-])nc(NC(C)C)n1 | inactive | inactive | – | inactive | – | inactive | inactive | inactive | inactive | – | – |

Source: PubChem BioAssay (Tox21)
